What all share (settings): concentration: 10 µM; 24 h
For test [1], the system named is HCC1569. Briefly: cell number relative to DMSO (% of DMSO); higher = more cells (less growth inhibition / toxicity). A digest of the protocol:
(§1)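 Cell number or H1.0 nuclear intensity appears as percent of the plate control, based on the median of replicates. Measurements came from HCC1569 and TDF cells exposed in triplicate to compounds at 10 µM for 24 h at 37 °C, then imaged in six fields per well at ×10. Positional effects were smoothed out of HCC1569 values.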

Test [2] deals with TDF. The test is described as above. A digest of the protocol:
as §1

Test [3] has as its system TDF. Briefly: H1.0 immunofluorescence intensity relative to DMSO (% of DMSO); higher = stronger H1.0 induction, active = 120 or more. The method, boiled down: as §1
The test system of test [4] is HCC1569. Description: H1.0 immunofluorescence intensity relative to DMSO (% of DMSO); higher = stronger H1.0 induction, active = 140 or more. A digest of the protocol:
as §1

Values joined by “and” are separate entries in the source; they are usually repeats but may differ in a detail not shown here. Identical values can stand only once. ± gives the standard deviation of the averaged measurements.
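For H1.0 immunofluorescence intensity relative to DMSO in this document: TDF is a line of transformed human dermal fibroblasts of mesenchymal origin.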
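For cell number relative to DMSO in this document: TDF denotes transformed human dermal fibroblasts of mesenchymal origin.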

With `O=C(OC1CC2CC3CC(C1)N2CC3=O)c1c[nH]c2ccccc12` (centres undefined) [Dolasetron], the cell number in test [1] came to 99.1; in test [2] it was 84.3. For the same compound, the H1.0 immunofluorescence intensity was 102 (inactive) in test [3] and 105 (inactive) in test [4].
Taken in the same sequence, the figures for `CCCCCCCCC=CCCCCCCCC(=O)O` [Oleic Acid] were 105, 103, 91.8 (inactive) and 87.8 (inactive).
Taken in the same sequence, the figures for `Cc1cccc(C=Cc2ccccc2)n1` were 101, 104, 96.7 (inactive) and 100 (inactive).
Turning to `C=C(C)C1CCC2(C(=O)O)CCC3(C)C(CCC4C5(C)CCC(O)C(C)(C)C5CCC43C)C12` (centres undefined) [Betulinic acid], the cell number is 101 in test [1] and 108 in test [2]. The H1.0 immunofluorescence intensity in test [3] was 96.3 (inactive); in test [4], 97 (inactive).
For `Cc1[nH]c2ccccc2c1CC(=O)N[C@@H](Cc1ccccc1)C(=O)N(C)c1ccccc1`, the cell number turned out to be 100 in test [1] and 109 in test [2]. The results for the H1.0 immunofluorescence intensity in test [3] and in test [4] were 88.8 (inactive) and 119 (inactive), respectively.
The corresponding values for `CCCCCCCCCCCCCCCCOCC(COP(=O)([O-])OCC[N+](C)(C)C)OC` (centres undefined) [1-Hexadecyl-2-methylglycero-3 PC] are 101, 95.4, 104 (inactive) and 102 (inactive).
The corresponding values for `COc1cccc2c1C(=O)c1c(O)c3c(c(O)c1C2=O)CC(O)(C(=O)CO)CC3OC1CC(N)C(O)C(C)O1.Cl` (centres undefined) [Doxorubicin.HCl] are 59.6 ± 3.9, 17.1 ± 3.7, 132 (active) and 1430 (active).
Taken in the same sequence, the figures for `COc1cccc(OC)c1OCCNCC1COc2ccccc2O1.Cl` (centres undefined) [WB-4101 hydrochloride] were 102, 101, 93.7 (inactive) and 93.3 (inactive).
For `C[N+](C)(C)CCO.[Br-]` [Choline bromide], the cell number came to 104 in test [1] and 108 in test [2]. Further, the H1.0 immunofluorescence intensity is 96.9 (inactive) in test [3] and 98 (inactive) in test [4].
Taken in the same sequence, the figures for `Nc1nc2ccc(Cl)cc2n2c(-c3ccccc3)nnc12` [8-chloro-1-phenyl[1,2,4]triazolo[4,3-a]quinoxalin-4-ylamine] were 104, 102, 93.9 (inactive) and 99 (inactive).
Taken in the same sequence, the figures for `Cl.NC12CC3CC(CC(C3)C1)C2` [Amantadine hydrochloride] were 107, 109, 104 (inactive) and 98.4 (inactive).
Taken in the same sequence, the figures for `CS(=O)(=O)O.C[C@H](NCc1ccc(OCc2cccc(F)c2)cc1)C(N)=O` were 99.7, 102, 97.6 (inactive) and 98.6 (inactive).
Consider `S=C([S-])OC1CC2CC1C1CCCC21.[K+]` [D-609 potassium], for which the cell number amounted to 100 in test [1] and 104 in test [2]. The H1.0 immunofluorescence intensity was 95.2 (inactive) in test [3] and 102 (inactive) in test [4].
For `CCCc1nc2c(C)cc(-c3nc4ccccc4n3C)cc2n1Cc1ccc(-c2ccccc2C(=O)O)cc1` [Telmisartan], the results for the cell number in test [1] and in test [2] were 99.7 and 97.5, respectively. Besides, the figures for the H1.0 immunofluorescence intensity in test [3] and in test [4] were 101 (inactive) and 97.2 (inactive), respectively.
With `O=c1[nH]nc(Sc2ncc([N+](=O)[O-])s2)n1-c1ccc2c(c1)OCCO2`, the cell number is 58.3 and 32.2 in test [1]; 90.9 and 81.2 in test [2]. The H1.0 immunofluorescence intensity in test [3] was 103 (inactive) and 102 (inactive); in test [4] it was 137 (inactive) and 134 (inactive).
`Nc1[nH]nc2nnc(-c3c(-c4ccccc4)nn4ccccc34)cc12`: the cell number in test [1] is 94.2; in test [2], 100. The results for the H1.0 immunofluorescence intensity in test [3] and in test [4] were 89.2 (inactive) and 117 (inactive), respectively.
Taken in the same sequence, the figures for `CCCCCCCCC=CCCCCCCCCCCCCC(=O)O` [14(Z)-Tricosenoic acid] were 100, 106, 100 (inactive) and 101 (inactive).
Consider `CS(=O)(=O)O.Cn1cc(C(F)(F)F)nc1-c1ccc(OCC(O)CNCCOc2ccc(O)c(C(N)=O)c2)cc1` (centres undefined), for which the figures for the cell number in test [1] and in test [2] were 97.2 and 92.5, respectively. The H1.0 immunofluorescence intensity in test [3] was 94.5 (inactive); in test [4] it was 96.4 (inactive).
Taken in the same sequence, the figures for `COc1cc(CC(=O)O)ccc1O` [4-Hydroxy-3-methoxyphenylacetic acid] were 105, 106, 102 (inactive) and 97 (inactive).
As for `CN1CCN(CCC=C2c3ccccc3Sc3ccc(S(=O)(=O)N(C)C)cc32)CC1.Cl` [Thiothixene hydrochloride], the figures for the cell number in test [1] and in test [2] were 95 and 107, respectively. Moreover, the values for the H1.0 immunofluorescence intensity in test [3] and in test [4] were 98.5 (inactive) and 96.8 (inactive), respectively.
Taken in the same sequence, the figures for `CC(=O)OCC(=O)NCCCOc1cccc(CN2CCCCC2)c1.Cl` [Roxatidine acetate.HCl] were 107, 95.7, 103 (inactive) and 99 (inactive).

(Values after the supplement of paper PMC7156485.)
